PubChem BioAssay AID651592 (Sanford-Burnham Center for Chemical Genomics, 2012)
Calls of active or inactive are those of the source.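 Rule for the calls: active = NF-kB reporter IC50 at most 10 µM, IL-8 IC50 within fivefold of it with bacterial filtrate but not with TNF-alpha; inactive = the rest.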

Molecular target: Interleukin-8 (Homo sapiens) (UniProt P10145)
Assay: inhibitors of NFkB activation in CF airway cells, SAR follow-up, KKLEB cells, panel, IL8 HTRF, NFkB-GFP (AID 651592);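 note: immortalized cystic fibrosis airway epithelial KKLEB cells with an NF-kB GFP reporter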
Settings: PAF/TNFa-induced NFkB-GFP / IL8 HTRF, mean of runs

Chain of Interleukin-8 (Homo sapiens) (P10145 whole entry, looked up): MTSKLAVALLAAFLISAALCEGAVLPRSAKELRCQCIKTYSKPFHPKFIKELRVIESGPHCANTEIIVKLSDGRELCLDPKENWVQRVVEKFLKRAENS

outcome, active:
O=C(Nc1ccc(N2CCN(C(=O)c3ccc(F)cc3)CC2)cc1)c1cc(Br)cc(Br)c1
O=C(Nc1ccc(N2CCN(C(=O)c3ccccc3)CC2)cc1)c1ccccn1
O=C(Nc1ccc(N2CCN(C(=O)c3ccccc3)CC2)cc1)c1ccccc1
O=C(Nc1ccc(N2CCN(C(=O)c3ccccc3F)CC2)cc1)c1ccccc1
O=C(Nc1ccc(N2CCN(C(=O)c3ccccc3Cl)CC2)cc1)c1ccncc1
O=C(Nc1ccc(N2CCN(C(=O)c3ccc(F)cc3)CC2)cc1)c1cccnc1
O=C(Nc1ccc(N2CCN(C(=O)c3ccccc3F)CC2)cc1)c1ccccn1
O=C(Nc1ccc(N2CCN(C(=O)c3ccc(F)cc3)CC2)cc1)c1ccccn1
O=C(Nc1ccc(N2CCN(C(=O)c3ccccc3Cl)CC2)cc1)c1cc(Br)cc(Br)c1
O=C(Nc1ccc(N2CCN(C(=O)c3ccccc3F)CC2)cc1)c1cc(Br)cc(Br)c1
O=C(Nc1ccc(N2CCN(C(=O)c3ccccc3)CC2)cc1)c1ccncc1
O=C(Nc1ccc(N2CCN(C(=O)c3ccccc3)CC2)cc1)c1cccc(Br)c1
O=C(Nc1ccc(N2CCN(C(=O)c3ccccc3F)CC2)cc1)c1cccc(Br)c1
O=C(Nc1ccc(N2CCN(C(=O)c3ccc(F)cc3)CC2)cc1)c1cccc(Br)c1
O=C(Nc1ccc(N2CCN(C(=O)c3ccccc3Cl)CC2)cc1)c1cccnc1
O=C(Nc1ccc(N2CCN(C(=O)c3ccccc3)CC2)cc1)c1cccnc1
O=C(Nc1ccc(N2CCN(C(=O)c3ccccc3)CC2)cc1)c1cc(Br)cc(Br)c1
O=C(Nc1ccc(N2CCN(C(=O)c3ccccc3F)CC2)cc1)c1cccnc1
O=C(Nc1ccc(N2CCN(C(=O)c3ccc(F)cc3)CC2)cc1)c1ccncc1
O=C(Nc1ccc(N2CCN(C(=O)c3ccccc3Cl)CC2)cc1)c1cccc(Br)c1
CCOc1ccc(NCc2cc3c(C(C)(C)C)nn(-c4ccc(Cl)cc4)c3[nH]c2=O)cc1
CCOc1ccc(NCc2cc3c(C(C)(C)C)nn(-c4ccccc4)c3[nH]c2=O)cc1
Cc1ccc(NCc2cc3c(C(C)(C)C)nn(-c4ccccc4)c3[nH]c2=O)cc1
Cc1ccc(CNCc2cc3c(C(C)(C)C)nn(-c4ccccc4)c3[nH]c2=O)cc1
O=C(Nc1ccc(N2CCN(C(=O)c3ccccc3Cl)CC2)cc1)c1ccccn1
O=C(Nc1ccc(N2CCN(C(=O)c3ccccc3F)CC2)cc1)c1ccncc1
O=C(Nc1ccc(N2CCN(C(=O)c3ccc(F)cc3)CC2)cc1)c1ccccc1
CCOc1ccc(NCc2cc3c(-c4ccc(OC)c(OC)c4)nn(-c4ccccc4)c3[nH]c2=O)cc1

outcome, inactive:
O=C(Nc1ccc(N2CCN(C(=O)c3ccccc3Cl)CC2)cc1)c1ccccc1
O=C(Nc1ccc(N2CCN(C(=O)c3ccccc3)CC2)cc1)c1cncc(Br)c1
CCOc1ccc(NCc2cc3c(-c4ccc(F)cc4)nn(-c4ccccc4)c3[nH]c2=O)cc1
O=C(Nc1ccc(N2CCN(C(=O)c3ccc(F)cc3)CC2)cc1)c1cncc(Br)c1
CCOc1ccc(NCc2cc3c(C)nn(-c4ccccc4)c3[nH]c2=O)cc1
O=C(Nc1ccc(N2CCN(C(=O)c3ccccc3Cl)CC2)cc1)c1cncc(Br)c1
